# Shown are actives, neighbours in structure and some others; about 2.8% of the full set was active somewhere.
# IP6K1 inhibitor: inhibitors of human IP6K1. Q92551. IP6K1 kinase, ADP-Glo luminescence, 2 h; hits give low values. activity change, % (series mostly up to about 58 µM). 0.81% of 140,000 active. AID 1645851; in the data active means activity change below about -25%; further: on the % scale 0 is the no-effect control and ±100 the full control effect
#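 ADP-Glo luminescence measures ADP made by human IP6K1 during a 2 h RT reaction with ATP/IP6 (mix at 1.3 mM/130 uM); top library doses 57.5 and 19.1 uM final.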
# KDM5B inhibitor: KDM5B demethylase inhibition. Q9UGL1. KDM5B demethylase, FDH-coupled NADH fluorescence (FDH is formaldehyde dehydrogenase). Potency, µM (top dose mostly 57.7 µM), actives largely listed as inhibitors. 2.6% of 220,000 active. AID 1347165; further: potency means the concentration at half of the fitted maximal effect; 0% is about no effect; nearly all actives have a fitted effect of over 70% in size
# Target sequence (Q9UGL1 whole entry, looked up): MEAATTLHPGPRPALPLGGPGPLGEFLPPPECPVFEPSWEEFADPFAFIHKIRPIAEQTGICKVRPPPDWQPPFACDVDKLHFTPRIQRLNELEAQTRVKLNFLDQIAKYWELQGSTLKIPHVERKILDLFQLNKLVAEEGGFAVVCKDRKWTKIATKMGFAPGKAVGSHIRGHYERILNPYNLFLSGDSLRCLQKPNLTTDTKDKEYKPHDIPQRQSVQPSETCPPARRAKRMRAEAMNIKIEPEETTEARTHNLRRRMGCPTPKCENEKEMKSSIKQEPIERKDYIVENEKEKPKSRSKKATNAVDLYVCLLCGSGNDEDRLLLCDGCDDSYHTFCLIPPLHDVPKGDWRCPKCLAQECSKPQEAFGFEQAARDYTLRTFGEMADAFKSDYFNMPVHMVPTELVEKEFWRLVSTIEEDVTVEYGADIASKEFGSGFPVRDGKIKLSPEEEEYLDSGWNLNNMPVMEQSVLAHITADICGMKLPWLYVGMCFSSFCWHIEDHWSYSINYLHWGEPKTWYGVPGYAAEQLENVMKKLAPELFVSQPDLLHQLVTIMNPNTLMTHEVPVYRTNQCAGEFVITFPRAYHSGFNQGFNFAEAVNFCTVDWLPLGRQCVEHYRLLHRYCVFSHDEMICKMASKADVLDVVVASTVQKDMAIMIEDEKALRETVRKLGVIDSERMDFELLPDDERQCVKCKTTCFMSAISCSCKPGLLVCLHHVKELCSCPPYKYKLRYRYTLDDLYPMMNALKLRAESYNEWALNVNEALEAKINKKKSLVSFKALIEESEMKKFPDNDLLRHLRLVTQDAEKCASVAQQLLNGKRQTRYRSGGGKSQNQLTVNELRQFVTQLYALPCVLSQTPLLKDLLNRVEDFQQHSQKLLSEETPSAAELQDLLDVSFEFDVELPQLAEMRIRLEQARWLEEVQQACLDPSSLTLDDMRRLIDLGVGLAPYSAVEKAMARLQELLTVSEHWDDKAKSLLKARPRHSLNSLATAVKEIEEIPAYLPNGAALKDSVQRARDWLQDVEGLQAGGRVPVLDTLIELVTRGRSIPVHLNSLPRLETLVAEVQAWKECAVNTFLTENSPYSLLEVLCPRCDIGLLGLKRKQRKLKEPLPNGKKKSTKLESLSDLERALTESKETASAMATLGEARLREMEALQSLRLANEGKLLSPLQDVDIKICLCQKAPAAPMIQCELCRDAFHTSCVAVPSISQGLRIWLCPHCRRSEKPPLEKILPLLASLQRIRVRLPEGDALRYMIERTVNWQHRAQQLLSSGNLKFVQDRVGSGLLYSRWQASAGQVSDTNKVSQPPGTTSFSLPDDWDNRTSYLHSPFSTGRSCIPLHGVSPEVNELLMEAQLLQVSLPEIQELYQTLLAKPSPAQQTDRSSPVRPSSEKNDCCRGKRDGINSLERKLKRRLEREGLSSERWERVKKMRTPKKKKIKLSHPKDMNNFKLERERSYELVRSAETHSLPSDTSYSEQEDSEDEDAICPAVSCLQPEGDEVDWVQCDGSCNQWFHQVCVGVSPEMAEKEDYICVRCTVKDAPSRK
#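 Inhibition is measured as reduced NADH fluorescence generation from FDH coupling to formaldehyde release. Truncated KDM5BΔAP at 200 nM final acts on H3K4me3 peptide (12.5 µM in substrate mix) in pH 7.5 HEPES buffer with Tween-20, 30 min, room temperature.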
# SNCA viab count: reduces viability of HEK-293 SNCA reporter cells; HEK-293-SNCA-luc viability, GF-AFC fluorescence, 24 h; Potency, µM (top dose mostly 57.1 µM), inactives show at the highest dose activity change, negative = cytotoxicity, usual class: cytotoxic; 0.12% of 150,000 active;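 further: potency means the concentration at half of the fitted maximal effect; 0% = DMSO-treated cells and -100% = medium-only wells without cells; nearly all actives have a fitted effect of over 30% in size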
#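 Cytotoxicity counterscreen: after 24 h compound treatment of genome-edited SNCA-luciferase HEK-293 cells, live-cell protease substrate GF-AFC read by fluorescence after 30 min; activity scaled between DMSO (0%) and medium-only (-100%), curves Hill-fitted.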
# SNCA expr inh: inhibitors of alpha-synuclein (SNCA) gene expression | Potency, µM (top dose mostly 57.2 µM), for the others: at the highest dose activity change, negative = inhibition, most hits filed as inhibitors | HEK-293 SNCA-luciferase knock-in, luminescence, 24 h | 0.17% of 140,000 active;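 further: potency means the concentration at half of the fitted maximal effect; plate controls were DMSO cells for no effect and cell-free wells for full effect; nearly all actives have a fitted effect of over 45% in size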
# IP6K1 inh cnf: confirmation of human IP6K1 inhibitors; shares compounds with IP6K1 inhibitor; recombinant IP6K1 kinase, ADP-Glo luminescence, 2 h; Potency, µM (doses to about 49 µM), without a hit: at the top dose activity change, negative = inhibition, most hits filed as inhibitors; 13% of 1,200 active; further: potency means the concentration at half of the fitted maximal effect; on the % scale 0 is the no-effect control and ±100 the full control effect; nearly all actives have a fitted effect of over 65% in size
# * hit, by the source's call; i = inactive; u = inconclusive; x = no result shown; ! = not active in a repeat; [ ] = another dose, or the depositor's remark. Unless noted, the call rests on the fitted dose curve; in most records, active means well fitted curve in the direction sought with a large enough effect; inconclusive means small, poorly fitted or top-dose-only effect, or another doubt; inactive means no such curve, though single readings can be large; an effect the other way counts as inactive or inconclusive.
SMILES,IP6K1 inhibitor,KDM5B inhibitor,SNCA viab count,SNCA expr inh,IP6K1 inh cnf
Cc1ccc([N+](=O)[O-])cc1S(=O)(=O)N1CCn2cccc2C1c1ccccc1F (configuration not stated),-26.3*,u,-1.9%,22.1%,-20.0%
Cc1ccc(S(=O)(=O)c2[nH]c(-c3ccccc3)nc2SCC(=O)O)cc1,-25.6*,i,-0.6%,-28.8%,-4.8%
O=C(O)c1ccc(-c2ccc(C(=O)O)nc2)cc1,13.0,u,-0.9%[87.6 µM],-17.4%[87.6 µM],x
Cc1cccc(N2CCN(S(=O)(=O)c3csc(C(N)=O)c3)CC2)c1C,-42.3*,i,-7.4%,-11.7%,7.31µM*
Cn1cnc2c(F)c(Nc3ccc(Br)cc3F)c(C(=O)NOCCO)cc21,12.2,x,4.1%,-3.3%,-12.2%
O=C1CCCN1CC1CCN(C(=O)c2ccc(N3CCC(CO)C3)nc2)CC1 (configuration not stated),5.2,u,4.0%,-5.4%,x
c1ccc(COc2ccccc2Cc2nc(-c3cccnn3)no2)cc1,7.8,i,-11.7%,-6.7%,x
CN(c1ccccc1)c1ccc2nnc(-c3cc(C(=O)NCC4CCCO4)ccn3)n2n1 (configuration not stated),-21.2,i,2.1%[87.6 µM],-12.7%[87.6 µM],x
Cc1cc(F)c(C(=O)Nc2cccc(-c3nncn3C(C)C)n2)cc1-n1cnc(C2CC2)c1,-34.5*,x,u,x,u
O=C(c1ccccc1Cl)N1CCC(N2CCCNC2=O)CC1,17.0,i,4.7%[87.6 µM],-23.5%[87.6 µM],x
CCc1ccc(NC(=O)CN(c2ccc(OC)cc2)S(=O)(=O)c2c(C)[nH]c(=O)[nH]c2=O)cc1,-30.7*,i[11.5 µM],13.5%,-17.1%,-3.0%
CCC(=O)N(C)C(C)c1cccs1 (configuration not stated),x,i,x,x,x
COc1ccc(-c2ccc3ncc4c(c3c2)n(-c2ccc(N3CCNCC3)c(C(F)(F)F)c2)c(=O)n4C)cn1,-15.2,x,30.4µM*!,u,-28.3%
COCCn1nc2n(c1=O)CCN(C(=O)c1cncc(Br)c1)CC2,-0.9,i,5.1%,12.2%,x
CCOc1ccccc1-c1noc(-c2nnn3c2COC(c2ccc(F)cc2)C3)n1 (configuration not stated),9.1,u,1.7%,0.8%,x
N#Cc1cccc(-c2ccnc(N[C@H]3CO[C@H]4[C@@H]3OC[C@@H]4NC(=O)c3ccc4c(c3)OCO4)n2)c1,-1.0,u,-29.4%,-11.2%,x
Cc1ccc([N+](=O)[O-])cc1S(=O)(=O)N1CCn2cccc2C1c1ccccc1 (configuration not stated),-4.7,u,6.7%,-8.6%,x
O=C(NCCc1ccc(Cl)cc1)c1ccc2c(Cl)c3c(nc2c1)CCCC3,x,i,x,x,x
CCCCn1c(=O)c(C(=O)NCCc2ccc(F)cc2)nc2cccnc21,-26.5*,x,1.3%,-29.6%,-10.3%
O=C(Cc1ccc(NC(=O)N2CCSc3ncccc32)cc1)NCCc1ccccc1,-33.2*,u,-2.0%,0.5%,-17.3%
CCN1CCN(Cc2cn(-c3ccccc3F)nc2-c2cc(C)sc2C)CC1,-24.7,u,u,17.0%,x
COc1cccc(NC(=O)c2ccc3c(c2)NC(C)(COc2cccnc2)CO3)c1 (configuration not stated),-8.7,u,u,-24.9%[87.6 µM],x
CN(C)CCOCC1(C)COc2ccc(C(=O)Nc3cccc(N(C)C)c3)cc2N1 (configuration not stated),-5.2,u,13.0%[87.6 µM],15.9%[87.6 µM],x
COCCCNc1ccc(C(=O)N2CCC(CN3CCCC3=O)CC2)cn1,-56.9*,u,1.6%,-0.5%,-7.2%
CCOC(=O)C1CCN(C(=O)Cn2nc(C)n3c(cc4cc(C)ccc43)c2=O)CC1,-35.4*,u,-8.9%,-18.4%,-25.0%
SMILES,IP6K1 inhibitor,KDM5B inhibitor,SNCA viab count,SNCA expr inh,IP6K1 inh cnf
CNCC(=O)N1CCCC(N2CCN(Cc3ccc4c(c3)OCO4)CC2)C1 (configuration not stated),-36.8*,u,2.6%,1.5%,-8.1%
CC(=O)N1CCC[C@@]2(CCN(c3ncccn3)C2)C1,x,x,-0.6%,11.9%,x
CCCc1noc(-c2cccn3c(CNC(=O)c4ccc(Cl)cc4)nnc23)n1,11.9,u,-11.0%,1.4%,x
COCCCNc1nc(NCc2ccc(C)cc2)c2cnn(C)c2n1,-35.8*,u,-11.5%,-3.0%,-8.4%
COc1ccc(CNC(=O)c2cc3c(-c4ccccc4F)nn(C)c3s2)cc1,-36.3*,u,-21.4%,-9.9%,u
O=C(CSc1nnc2ccc(-c3cccs3)nn12)N1CCN(c2ccccc2)CC1,x,i,x,x,x
COc1nccnc1NC1CCN(C(=O)c2cnn3cccnc23)CC1,-1.9,u,-1.8%,10.6%,x
CC(C)COC(=O)c1nc2ccccc2nc1NCc1ccc2c(c1)OCO2,x,i,x,x,x
CC(C)Oc1ccc2c(NC(=O)CN3CCCC3=O)nn(Cc3ccccc3)c2c1,-32.5*,i,-7.1%,22.1%,-3.7%
Cc1noc(C2CC3(CCN(C(=O)CCc4ccccc4)CC3)CN2C)n1 (configuration not stated),-8.1,i,2.9%,-21.5%,x
CN(C)c1cc(=O)c2ccnc(N3CCN(c4ccccn4)CC3)c2o1,-26.6*,i,7.7%[87.6 µM],-7.3%[87.6 µM],u
Cc1ccc(CC(=O)NC2CC3CCC2(C)C3(C)C)cc1C (configuration not stated),x,i,x,x,x
COc1cc(/C=C(\C#N)C(=O)c2ccc(O)c(O)c2)cc(I)c1O,x,x,-16.1%,2.1%,2.06µM*
COc1ccc(-n2c(=O)c3c(n2Cc2ccccc2)CN(CC2CCOC2)CC3)cc1 (configuration not stated),0.9,i,-14.3%[87.6 µM],-10.0%[87.6 µM],x
COCCN1C(=O)c2ccccc2C(C(=O)NCc2ccccc2)C12CCCC2 (configuration not stated),-0.9,i,-2.1%,-19.4%,x
N#CCCN1CCN(C(C(=O)O)c2cn(CCC(=O)O)c3cc(F)ccc23)CC1 (configuration not stated),x,i,x,x,x
CCC(CC)C(=O)NC[C@@H]1C=C(C)[C@H](Cc2nc3ccccc3n2C)C[C@H]1C(C)C,4.6,i,u,u,x
COCCCNc1nc(NCc2ccccc2OC)c2cnn(C)c2n1,-29.7*,u,9.9%,-16.0%,-13.7%
COc1ccc2oc(=O)cc(CN3CCN(Cc4ccc(F)cc4)CC3)c2c1,x,i,x,x,x
Cc1cc(=O)n2[nH]c(CC(=O)N3CCn4nc(C(C)O)cc4C3)nc2n1 (configuration not stated),29.9,i,6.8%,-24.1%,x
CCOC(=O)c1ccc(NC(=O)Cc2ccc(-n3c(CC)nc4cccnc43)cc2)cc1,-44.5*,i,u,4.7%,u
CCOC(=O)C1CCN(C(=O)Cn2nc(C)n3c(cc4c(OC)cccc43)c2=O)CC1,-22.1,u,7.2%,15.7%,x
COc1cccc2c1cc1c(=O)n(CC(=O)N3CCN(c4cccc(C)c4C)CC3)nc(C)n12,-25.8*,u,7.4%,-0.2%,9.6%
COc1ccc(-c2ccnc(N[C@H]3CO[C@H]4[C@@H]3OC[C@@H]4NC(=O)N3CCOCC3)n2)cc1,-12.5,u,3.7%,-12.8%,x
O=C(C1CCCN1C(=O)C1CC1)N1CCC(c2nc3ccncc3[nH]2)C1 (configuration not stated),-26.7*,x,11.0%[87.6 µM],5.2%[87.6 µM],-3.6%
Cc1ccc(NC(=O)c2cc(S(=O)(=O)NC3CCCCCC3)ccc2F)cc1F,-26.5*,i,u,u,-5.9%

# Screens (PubChem BioAssay)
